LGR2 inh: Drosophila LGR2 receptor signaling inhibition. 380,000 tested, 0.35% active. inhibition, % at 9.99 µM. HEK293 LGR2, CRE-luciferase, bursicon-stimulated, 4 h. AID 720647;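 active means drop in luminescence signal, shown as inhibition above about 50% in the replicate tests, limit read from the data, passing the limit was not always enough; inconclusive means probably only some replicates passing the limit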;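 further: agonist challenge used bursicon conditioned medium at about half maximal strength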
iPSC survival up: increases survival of single human iPS cells | hiPSC single-cell survival, ATPlite luminescence; 100% = ROCK inhibitor wells, 0% = DMSO | survival enhancement, % at 20 µM | 360,000 tested, 0.044% active | AID 602274; in the data active means survival enhancement above about 18%;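 further: cells exposed to compounds for 16 hours before the ATP read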
HIF-2a inh: blocks HIF-2a reporter activity; 360,000 tested, 0.72% active; inhibition, % at 18.8 µM; 786-0 RCC cells HIF-2a reporter, luciferase luminescence, overnight;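 active means inhibition of the luminescence signal of 40% or more relative to plate controls, in a single-dose primary screen at 18.75 µM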
TWEAK Fn14 block: inhibitors of TWEAK-Fn14 interaction signaling. TWEAK-stimulated Fn14 reporter cells, luciferase luminescence, 8 h. inhibition, % at 10 µM. 360,000 tested, 2% active. AID 1159606; in the data active means inhibition above about 50%
KKLEB tox: counter-screen for CF NF-kB inhibitors: cytotoxicity | AID 602141 | KKLEB CF airway cells viability, ATPlite luminescence, overnight; stronger effect = lower value; cells stimulated with P. aeruginosa culture filtrate | activity change (cytotoxicity), % at 5 µM | 360,000 tested, 0.36% active;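 active means corrected activity change at or below -50% at 5 µM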
CF NFkB inh: cystic fibrosis NF-kB activation inhibition | inhibition, % at 5 µM | KKLEB NF-kB-GFP reporter, PAF-induced, GFP fluorescence overnight | 360,000 tested, 0.86% active | AID 588850;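 active means at least 50% inhibition at 5 µM, scaled per plate between neutral and stimulator controls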;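 further: PAF is a Pseudomonas aeruginosa culture filtrate used as stimulus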
Large screens that a line does not name were inactive. A selection: hits, their analogues and other compounds. The true share with any hit is near 2.3%.

C[C@@H](NC(=O)C[C@H]1C[C@H]2c3cc(NC(=O)NC4CCCC4)ccc3O[C@H]2[C@H](CO)O1)c1ccccc1	none (no result: iPSC survival up, HIF-2a inh, TWEAK Fn14 block, KKLEB tox, CF NFkB inh)
Cc1nc(SCC(=O)Nc2nc3ccccc3s2)n[nH]1	none
C[C@H](CO)N1C[C@H](C)[C@H](CN(C)C(=O)NC2CCCCC2)Oc2c(NC(=O)CCCCCC(=O)Nc3ccccc3N)cccc2C1=O	none (no result: iPSC survival up, HIF-2a inh, TWEAK Fn14 block, KKLEB tox, CF NFkB inh)
Cn1c2ccccc2c(=O)c2ccc(C#CC3(O)CCCCC3)cc21	LGR2 inh 100, TWEAK Fn14 block 97
O=C(C[C@@H]1CC[C@H](NC(=O)Nc2ccc(C(F)(F)F)cc2)[C@H](CO)O1)NCc1cc(F)cc(F)c1	none (no result: iPSC survival up, HIF-2a inh, TWEAK Fn14 block, KKLEB tox, CF NFkB inh)
Cc1ccc(C(=O)NC(=C(Cl)Cl)S(=O)(=O)c2ccc(Cl)cc2)cc1	TWEAK Fn14 block 93
O=C(/C(=C/O)N=Nc1cccc(C(F)(F)F)c1)c1ccccc1	none
Cc1ccc2nc(-c3ccccn3)[nH]c2c1	LGR2 inh 82, TWEAK Fn14 block 80
CC(=O)Oc1ccc(C23c4ccccc4C2(OC(C)=O)c2cc(OC(C)=O)ccc23)cc1 (configuration not stated)	TWEAK Fn14 block 89
Cc1cc(NC(=O)C2CC(=O)N(c3cccc(C)c3C)C2)no1 (configuration not stated)	none
Cc1ccc(/C=C/C(=O)NC2=NCCS2)cc1	LGR2 inh 72, TWEAK Fn14 block 52
OC[C@H]1O[C@@H](n2cnc3c(Nc4ccccc4)ncnc32)[C@H](O)[C@@H]1O	none
O=C(CCN1C(=O)/C(=C/c2ccc3c(c2)OCO3)SC1=S)Nc1cccc(C(=O)O)c1	none
O=C(N/N=C/c1ccc(-c2cccc(C(F)(F)F)c2)o1)c1ccccc1O	none
Cc1ccc2nc(N(CCCN(C)C)C(=O)c3sc4ccccc4c3Cl)sc2c1	TWEAK Fn14 block 73
CCN1C/C(=C\c2cccc([N+](=O)[O-])c2)C(=O)/C(=C/c2cccc([N+](=O)[O-])c2)C1	iPSC survival up 56, HIF-2a inh 97, TWEAK Fn14 block 93, KKLEB tox -57, CF NFkB inh 94
CO[C@@H]1CN(C)C(=O)c2ccc(NC(=O)c3ccccc3)cc2OC[C@H](C)N(C(=O)CN(C)C)C[C@@H]1C	none (no result: iPSC survival up, HIF-2a inh, TWEAK Fn14 block, KKLEB tox, CF NFkB inh)
COc1ccc2c3c([nH]c2c1)[C@@H](CO)N(C(C)=O)CC31CCN(C(=O)CN2CCOCC2)CC1	none (no result: iPSC survival up, HIF-2a inh, TWEAK Fn14 block, KKLEB tox, CF NFkB inh)
Cc1noc(C)c1S(=O)(=O)Nc1ccc2c(c1)CC(=O)N([C@H](C)CO)C[C@H](C)[C@@H](CN(C)S(=O)(=O)c1c(C)noc1C)O2	none (no result: iPSC survival up, HIF-2a inh, TWEAK Fn14 block, KKLEB tox, CF NFkB inh)
CCCc1cc(N2CCOCC2)n2ncc(-c3ccccc3)c2n1	TWEAK Fn14 block 57.7
Cc1cc(Br)ccc1NC(=O)CN(C)C(=O)C1CCN(c2ncnc3sc(C)c(C)c23)CC1	TWEAK Fn14 block 59
Cc1ccc(S(=O)(=O)N(C)C[C@@H]2Oc3ncc(Br)cc3C(=O)N([C@@H](C)CO)C[C@H]2C)cc1	none (no result: iPSC survival up, HIF-2a inh, TWEAK Fn14 block, KKLEB tox, CF NFkB inh)
Cc1ccc(C(=O)/C=C/C(=O)c2ccc(C)cc2)cc1	KKLEB tox -67, CF NFkB inh 78
COc1ccc(S(=O)(=O)N(C)C[C@H]2OCCCC[C@@H](C)Oc3ccc(NC(=O)CCC(F)(F)F)cc3C(=O)N([C@@H](C)CO)C[C@@H]2C)cc1	none (no result: iPSC survival up, HIF-2a inh, TWEAK Fn14 block, KKLEB tox, CF NFkB inh)
CCn1c(Sc2ccc([N+](=O)[O-])cn2)nnc1-c1ccco1	TWEAK Fn14 block 55
c1ccc2sc(Sc3ncnc4sccc34)nc2c1	TWEAK Fn14 block 83, CF NFkB inh 72
COc1ccc(C#Cc2ccc3c(c2)c(=O)c2ccccc2n3C)cc1	none
CCOC(=O)C1=C(C)NC(=O)NC1c1ccc(OCC(N)=O)cc1 (configuration not stated)	TWEAK Fn14 block 79 (no result: LGR2 inh)
CC(=O)c1cc2c(C)c(C(=O)c3ccccc3)oc2cc1O	TWEAK Fn14 block 55
Clc1ccc2ccc3cccnc3c2n1	none
O=C(/C(=C/O)N=Nc1ccccc1Cl)c1ccccc1	TWEAK Fn14 block 58
Cc1ccc(C)c(-c2cc(C(=O)Nc3sc(C)c(C)c3C(N)=O)c3ccccc3n2)c1	LGR2 inh inconclusive, TWEAK Fn14 block 66.3
CC1(C)CC(=O)C2=C(C1)OC1=C(C(=O)CC(C)(C)C1)C2c1ccc(O)c([N+](=O)[O-])c1	none
CCCCn1c(N)c(S(=O)(=O)c2ccc(C)cc2)c2nc3ccccc3nc21	TWEAK Fn14 block 52
O=C(Nc1ccc(-c2cn3ccsc3n2)cc1)c1ccc(F)c(S(=O)(=O)N2CCOCC2)c1	TWEAK Fn14 block 59 (no result: LGR2 inh)
O=C(NC1CCCC1)[C@H]1[C@H](CO)[C@H]2Cn3c(ccc(-c4cccnc4)c3=O)[C@H]2N1CC1CC1	none (no result: iPSC survival up, HIF-2a inh, TWEAK Fn14 block, KKLEB tox, CF NFkB inh)
CCC(=O)Nc1ccc2c(c1)OC[C@H](C)N(C(=O)Cc1ccccn1)C[C@@H](C)[C@H](OC)CN(C)C2=O	none (no result: iPSC survival up, HIF-2a inh, TWEAK Fn14 block, KKLEB tox, CF NFkB inh)
Cc1ncoc1C(=O)Nc1ccc2c(c1)OCCO2	TWEAK Fn14 block 73.3 (no result: LGR2 inh)

Compound activity: PubChem BioAssay, several laboratories
